# According to the supplement of paper PMC8728848:
# Shown is part of a subset that was picked to be rich in the strongest signals.
# What was measured:
# Assay in all cases: glycan array binding signal (z-score within array); higher = stronger binding
# Conditions in all cases: glycan notation: IUPAC condensed, linker removed
# Fuc(a1-2)Gal = molecular target: Fuc(a1-2)Gal
# In short: (§1)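 Columns mapping to the same glycan were averaged after glycan names were converted to IUPAC-condensed notation. The data come from 3228 arrays in the Consortium for Functional Glycomics database, limited to those with an available protein sequence. Binding is reported as a within-array Z-score averaged across arrays of one protein sequence and across linkers.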
# [1] = molecular target: Fuc(a1-2)Gal(b1-3)GlcNAc(b1-2)Man(a1-3)[Fuc(a1-2)Gal(b1-3)GlcNAc(b1-2)Man(a1-6)]Man(b1-4)GlcNAc(b1-4)GlcNAc
# In short: as §1
# [2] = molecular target: Fuc(a1-2)Gal(b1-3)GlcNAc(b1-3)[Gal(b1-4)GlcNAc(b1-6)]Gal(b1-4)Glc
# In short: as §1
# [3] = molecular target: Fuc(a1-2)Gal(b1-3)[Fuc(a1-4)]GlcNAc(b1-3)[Gal(b1-4)GlcNAc(b1-6)]Gal(b1-4)Glc
# In short: as §1
# [4] = molecular target: Fuc(a1-2)Gal6S(b1-3)GlcNAc6S
# In short: as §1
# [5] = molecular target: Fuc(a1-2)[Gal(a1-3)]Gal(b1-4)GlcNAc
# In short: as §1
# [6] = molecular target: Fuc(a1-2)[GalNAc(a1-3)]Gal(b1-3)GlcNAc(b1-2)Man(a1-3)[Fuc(a1-2)[GalNAc(a1-3)]Gal(b1-3)GlcNAc(b1-2)Man(a1-6)]Man(b1-4)GlcNAc(b1-4)GlcNAc
# In short: as §1
# [7] = molecular target: Fuc(a1-2)[GalNAc(a1-3)]Gal(b1-3)GlcNAc(b1-3)GalNAc
# In short: as §1
# [8] = molecular target: Fuc(a1-2)[GalNAc(a1-3)]Gal(b1-4)[Fuc(a1-3)]GlcNAc(b1-3)GalNAc
# In short: as §1
# [9] = molecular target: Fuc(a1-3)[Gal(b1-4)]GlcNAc(b1-6)GalNAc
# In short: as §1
# [10] = molecular target: Gal(a1-3)Gal(b1-3)[Fuc(a1-4)]GlcNAc(b1-2)Man(a1-3)[Gal(a1-3)Gal(b1-3)[Fuc(a1-4)]GlcNAc(b1-2)Man(a1-6)]Man(b1-4)GlcNAc(b1-4)GlcNAc
# In short: as §1
# Gal(a1-3)Gal(b1-4)GlcNAc = molecular target: Gal(a1-3)Gal(b1-4)GlcNAc
# In short: as §1
# [11] = molecular target: Gal(a1-3)Gal(b1-4)[Fuc(a1-3)]GlcNAc
# In short: as §1
# Gal(a1-3)GalNAc = molecular target: Gal(a1-3)GalNAc
# In short: as §1
# [12] = molecular target: Gal(a1-4)Gal(b1-3)GlcNAc(b1-2)Man(a1-3)[Gal(a1-4)Gal(b1-3)GlcNAc(b1-2)Man(a1-6)]Man(b1-4)GlcNAc(b1-4)GlcNAc
# In short: as §1
# [13] = molecular target: Gal(b1-3)GalNAc(b1-4)Gal(b1-4)Glc
# In short: as §1
# [14] = molecular target: Gal(b1-3)GlcNAc(b1-2)Man(a1-3)[Gal(b1-3)GlcNAc(b1-2)Man(a1-6)]Man(b1-4)GlcNAc(b1-4)GlcNAc
# In short: as §1
# [15] = molecular target: Gal(b1-3)GlcNAc(b1-3)Gal(b1-4)Glc
# In short: as §1
# [16] = molecular target: Gal(b1-3)GlcNAc(b1-3)Gal(b1-4)[Fuc(a1-3)]GlcNAc(b1-6)[Gal(b1-3)GlcNAc(b1-3)]Gal(b1-4)Glc
# In short: as §1
# [17] = molecular target: Gal(b1-3)[Neu5Ac(a2-6)]GalNAc
# In short: as §1
# [18] = molecular target: Gal(b1-3)[Neu5Ac(a2-6)]GlcNAc(b1-4)Gal(b1-4)Glc
# In short: as §1
# [19] = molecular target: Gal(b1-4)GlcNAc(b1-2)Man(a1-3)[Gal(b1-4)GlcNAc(b1-2)Man(a1-6)][GlcNAc(b1-4)]Man(b1-4)GlcNAc(b1-4)[Fuc(a1-6)]GlcNAc
# In short: as §1
# [20] = molecular target: Gal(b1-4)GlcNAc(b1-3)Gal(b1-4)GlcNAc(b1-3)Gal(b1-4)GlcNAc(b1-2)Man(a1-3)[Gal(b1-4)GlcNAc(b1-3)Gal(b1-4)GlcNAc(b1-3)Gal(b1-4)GlcNAc(b1-2)Man(a1-6)]Man(b1-4)GlcNAc(b1-4)GlcNAc
# In short: as §1
# [21] = molecular target: Gal(b1-4)GlcNAc(b1-3)Gal(b1-4)GlcNAc(b1-3)Gal(b1-4)GlcNAc(b1-3)Gal(b1-4)GlcNAc(b1-2)Man(a1-3)[Gal(b1-4)GlcNAc(b1-3)Gal(b1-4)GlcNAc(b1-3)Gal(b1-4)GlcNAc(b1-3)Gal(b1-4)GlcNAc(b1-2)Man(a1-6)]Man(b1-4)GlcNAc(b1-4)GlcNAc
# In short: as §1
# [22] = molecular target: Gal(b1-4)GlcNAc(b1-3)Gal(b1-4)GlcNAc(b1-3)Gal(b1-4)GlcNAc(b1-3)Gal(b1-4)GlcNAc(b1-2)[Gal(b1-4)GlcNAc(b1-3)Gal(b1-4)GlcNAc(b1-3)Gal(b1-4)GlcNAc(b1-3)Gal(b1-4)GlcNAc(b1-6)]Man(a1-6)[Gal(b1-4)GlcNAc(b1-3)Gal(b1-4)GlcNAc(b1-3)Gal(b1-4)GlcNAc(b1-3)Gal(b1-4)GlcNAc(b1-2)Man(a1-3)]Man(b1-4)GlcNAc(b1-4)[Fuc(a1-6)]GlcNAc
# In short: as §1
# [23] = molecular target: Gal(b1-4)GlcNAc(b1-3)Gal(b1-4)GlcNAc(b1-3)Gal(b1-4)GlcNAc(b1-3)Gal(b1-4)GlcNAc(b1-3)Gal(b1-4)GlcNAc(b1-2)[Gal(b1-4)GlcNAc(b1-3)Gal(b1-4)GlcNAc(b1-3)Gal(b1-4)GlcNAc(b1-3)Gal(b1-4)GlcNAc(b1-3)Gal(b1-4)GlcNAc(b1-6)]Man(a1-6)[Gal(b1-4)GlcNAc(b1-3)Gal(b1-4)GlcNAc(b1-3)Gal(b1-4)GlcNAc(b1-3)Gal(b1-4)GlcNAc(b1-3)Gal(b1-4)GlcNAc(b1-2)Man(a1-3)]Man(b1-4)GlcNAc(b1-4)[Fuc(a1-6)]GlcNAc
# In short: as §1
# [24] = molecular target: Gal(b1-4)GlcNAc(b1-3)[Fuc(a1-3)GlcNAc(b1-6)]Gal(b1-4)Glc
# In short: as §1
binder,measurement,setting,value
Sp8391B-bot-388-20-388 (Bacteroides ovatus) (protein) GCQNNDENEQHYDNKLFISASNFTKEILFKAGDTNVETGLSVAIAKPEEHDIKVTMSPAPELLSTYKLAYYDETAVLLSEEHYSMPETSTTIKSGSIVSPELPIEFINTGELDIKTTYVLPVTIKSVEGIGVLQSAKTYYYVFRGASLINVVCNISRNRAYPDFKNDSKFNNLTENTMEILFKANSFPNTLNTLMGIESNYLLRIGDATIPNNQLQVATSVNNCTSADLQLESGKWYHVAVAFNKGNVKVYINGVEKLSGSTGKSSVSLGAKHTNEEDGSRCFWVGYSYKDDRYFDGVVSEVRIWNRALTAEEIQATNHFYTIEPESEGLIAYWKFDEGSGTVAKDYSVSGYDLTIEKEPKWESVSLPQ,glycan array binding signal (z-score),Fuc(a1-2)Gal,-0.522
same,glycan array binding signal (z-score),[1],2.69
same,glycan array binding signal (z-score),[2],-0.322
same,glycan array binding signal (z-score),[3],1.29
same,glycan array binding signal (z-score),[4],-0.154
same,glycan array binding signal (z-score),[5],-0.199
same,glycan array binding signal (z-score),[6],0.439
same,glycan array binding signal (z-score),[7],-0.474
same,glycan array binding signal (z-score),[8],-0.673
same,glycan array binding signal (z-score),[9],4.03
same,glycan array binding signal (z-score),[10],8.13
same,glycan array binding signal (z-score),Gal(a1-3)Gal(b1-4)GlcNAc,-0.489
same,glycan array binding signal (z-score),[11],-0.616
same,glycan array binding signal (z-score),Gal(a1-3)GalNAc,-0.069
same,glycan array binding signal (z-score),[12],2.6
same,glycan array binding signal (z-score),[13],0.437
same,glycan array binding signal (z-score),[14],3.77
same,glycan array binding signal (z-score),[15],0.105
same,glycan array binding signal (z-score),[16],12.8
same,glycan array binding signal (z-score),[17],-0.208
same,glycan array binding signal (z-score),[18],-0.044
same,glycan array binding signal (z-score),[19],-0.897
same,glycan array binding signal (z-score),[20],2.45
same,glycan array binding signal (z-score),[21],2.49
same,glycan array binding signal (z-score),[22],-0.629
same,glycan array binding signal (z-score),[23],-0.112
same,glycan array binding signal (z-score),[24],0.415
